# Data from PubChem BioAssay.
# A number with no mark means an inactive call.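 The calls were made as follows: active = inhibition at or above 50% relative to wild type and mutant plate controls; inactive = inhibition below 50%.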
# Experiment: loss of swimming-algae plug formation – whole organism, Chlamydomonas reinhardtii, WT vs cilia-less mutant, absorbance, 96-well, primary screen (AID 463189);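 also: 0% = wild type cc124 cells in DMSO and 100% = ciliumless bld1 mutant cells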
# Conditions: Chlamydomonas reinhardtii gravitaxis, OD600 absorbance, 2 days; at 10 µM; stronger effect = higher value
row,SMILES,inhibition
1,CC(N)=NCCCC[C@@H](N)C(=O)O,7.31%
2,CCCCNc1ccc(C(=O)OCCN(C)C)cc1,8.43%
3,CCn1c(=O)c2[nH]c(-c3ccccc3)nc2n(CC)c1=O,-1.12%
4,N[C@H](C(=O)O)c1cc(O)cc(O)c1,-2.67%
5,CCCCCCN(CCCCCC)C(=O)Cc1c(-c2ccc(F)cc2)[nH]c2ccccc12,8.52%
6,Cc1ccc2c(c1)C(N1CCN(C)CC1)=Nc1cccnc1N2,7.3%
7,Nc1nc(SCc2ccc([N+](=O)[O-])cc2)c2ncn([C@@H]3O[C@H](CO)[C@H](O)C3O)c2n1 (stereo partly specified),-2.89%
8,S=C(S)OC1CC2CC1C1CCCC21 (stereo unspecified),7.66%
9,NCCCCC(=O)O,9.64%
10,O=C(O)C1CCCNC1 (stereo unspecified),-1.36%
11,CSc1nc(N)c2ncn([C@@H]3O[C@H](COP(=O)(O)OP(=O)(O)OP(=O)(O)O)[C@H](O)C3O)c2n1 (stereo partly specified),-3.46%
12,NCCCCCCCCCCN,2.72%
13,CNCC[C@H](Oc1ccc(C(F)(F)F)cc1)c1ccccc1,-14.3%
14,O=C(Nc1ccc([N+](=O)[O-])cc1Cl)c1cc(Cl)ccc1O,43.4%
15,O=C(Nc1cccc(C(=O)Nc2ccc(S(=O)(=O)O)c3cc(S(=O)(=O)O)cc(S(=O)(=O)O)c23)c1)Nc1cccc(C(=O)Nc2ccc(S(=O)(=O)O)c3cc(S(=O)(=O)O)cc(S(=O)(=O)O)c23)c1,1.9%
16,CC[C@H](C)C(=O)O[C@H]1CCC=C2C=C[C@H](C)[C@H](CC[C@@H]3C[C@@H](O)CC(=O)O3)[C@H]21,9.46%
